Compound activity: PubChem BioAssay, Broad Institute
Not all results are given here.
aSyn UTR act: Activators working through SNCA 5'UTR binding (MLPCN) | alpha-synuclein 5'UTR reporter, activators screen | activity score, % (tested at 7.5 µM), hits read low | actives 7.1% (n = 300,000) | AID 1814; in the data active = activity score below about -60%
A number is an active result; i = inactive.

SMILES	aSyn UTR act
CCOC(=O)c1ccc(-c2ccc(/C=C(\C#N)C(=O)NCC3CCCO3)o2)cc1 (stereo not given)	-84.9
Cc1ccc(NCC(=O)c2ccc(C)cc2)cc1	-125.0
CC(=O)c1c(C)[nH]c(C(=O)CSc2nnc(C)s2)c1C	-110
CCOC(=O)N1CCC(=NNc2nc3ccccc3s2)CC1	-112
Cc1ccc(NC(=O)c2cc3nc(C)cc(C)n3n2)cc1	-82
COc1ccc(C(=O)Nc2cccc(OC(=O)c3ccco3)c2)cc1	-113
Cc1c(C(=O)NC2CCOC2)oc2c(F)cccc12 (stereo not given)	-147.6
Cc1ccccc1C(=O)NNC(=O)c1ccc(Br)cc1	-96.1
Cc1ccc(NC(=O)c2c(C)nc3ccccn23)cc1C	-152
O=C(Nc1ccc(NC(=O)c2ccco2)cc1)c1ccc2c(c1)OCCO2	i
COc1ccc(C(=O)Nc2ccc(C(F)(F)F)n(C)c2=O)cc1	-151
CN(C)c1ccc(C(=O)OCc2ccccc2)cc1	-74
CCOCC(=O)Nc1cc(C(=O)Nc2cc(C)cc(C)c2)ccc1Cl	-66
COc1ccc(-n2c(=S)[nH]c3cc(C(=O)Nc4ccc(C)c(F)c4)ccc3c2=O)c(OC)c1	-73
COc1ccccc1C(=O)Nc1nc2cc3c(cc2s1)OCCO3	-64
CCOC(=O)c1ccc(COC(=O)c2ccc(-c3nnc(-c4ccccc4)o3)cc2)o1	-91
CCN(C(=O)c1cc2ccccc2oc1=O)c1ccccc1	-123.8
C=CCn1c(O)c(N=NC(=S)Nc2ccccc2F)c2cc(S(=O)(=O)N3CCOCC3)ccc21	i
CC(=O)Nc1cccc(NC(=O)c2ccc(COc3ccccc3)cc2)c1	-142
O=C(NNC(=O)C1CC2CCC1C2)c1sc2ccccc2c1Cl (stereo not given)	-112.5
CN(C)CCCN(C(=O)c1ccc(S(=O)(=O)N2CCc3ccccc3C2)cc1)c1nc2ccc(F)cc2s1	i
COc1cc(/C=N/Nc2ccc(C(=O)O)cc2)cc(OC)c1OC	-148
COc1ccc(C2=Nc3ccccc3OC2)cc1	-189.5
COc1ccccc1CNC(=O)CN1C(=O)c2cccc(N)c2C1=O	-64.6
COc1ccccc1C(=O)NNC(=O)c1cccc(Br)c1	-114.6
SMILES	aSyn UTR act
Cc1cc(C(=O)CSc2n[nH]c(N)n2)c(C)n1-c1ccccc1	-111
O=c1c2ccccc2c(C=Nc2ccc(O)cc2)c(O)n1Cc1ccccc1	-111
COC(=O)c1ccccc1NC(=O)c1ccc2c(c1)CC(C)O2 (stereo not given)	-65
CCOc1ccc(OCc2cccc(C(=O)N3CCCCCC3)c2)cc1	i
CC1(C)COC(/C=C/c2ccc([N+](=O)[O-])cc2)=N1	-93
Cc1cc(C(=O)Nc2cccc(-c3ccc(N4CCOCC4)nn3)c2)ccc1[N+](=O)[O-]	-110
Oc1ccc(-c2csc(Nc3ccccn3)n2)c(O)c1	-133.9
COc1ccc(/C=N/n2c(N)nc(-c3ccccc3)c2-c2ccccc2)cc1	-63
COc1cc(OC)cc(C(=O)Nc2sc3c(c2C(N)=O)CCC3)c1	-105
Cc1cc(C)c2c(N)c(-c3nc4ccccc4[nH]3)sc2n1	-131
CC(=O)c1c(C)oc2ccc(N(C(C)=O)S(=O)(=O)c3ccc(Cl)c([N+](=O)[O-])c3)cc12	i
COc1cccc(C(=O)Nc2cccc(SC)c2)c1	-156.0
O=C(Nc1ccc(Br)cc1)C1OCCc2ccccc21 (stereo not given)	-84
CC1CCN(S(=O)(=O)c2ccc(C(=O)Nc3nnc(-c4ccco4)o3)cc2)CC1	i
COc1cc(NC(=O)c2c(F)cccc2F)nc(OC)n1	-117
O=C1CN(c2nc(-c3cccnc3)nc3scc(-c4ccccc4)c23)CCN1	-90
c1ccc(Nc2nc(-c3ccccc3)ns2)cc1	-144
Clc1ccc(-c2csc(N3CCCCCC3)n2)cc1	-85
CCOc1ccc2nc(SCc3ccc(OC)cc3)sc2c1	-83
Cc1nc(-c2ccc(NC(=O)Cc3ccccc3)cc2)cs1	-163.8
CN(C)CCN(C(=O)c1ccc(Br)s1)c1nc2cc3c(cc2s1)OCCO3	-72
CC(=O)c1ccc2oc3ccccc3c(=O)c2c1	-81
Cc1nc2cc3nc(C)sc3cc2s1	-80
Cc1ccc(NC(=O)c2cnccn2)nc1	-77.6
COc1ccc(NC(=O)Nc2ccc3nonc3c2)cc1	-150.4
SMILES	aSyn UTR act
CC(=O)c1cccc(NC(=O)c2ccc3ccccc3c2)c1	-145
Cc1cccc(OCCn2c(=O)n(C)c3ccccc32)c1	-162
Cc1ccc(Nc2nc(-c3ccc(F)cc3)cs2)nc1	-175
CCC(C)Nc1nc(N)c([N+](=O)[O-])c(NC2CCCCC2)n1 (stereo not given)	i
CN(C)CCCN(C(=O)c1ccc2c(c1)CCCC2)c1nc2ccc(Cl)cc2s1	-70
CCOC(=O)c1c(CSC(=N)N)n(-c2ccccc2)c2cc(Br)c(OC(C)=O)cc12	-71
COc1cc(/C=N/OCC(=O)Nc2cc(C)cc(C)c2)ccc1OCc1ccc(Cl)cc1	-128
O=C(O)c1cccc(Nc2ncnc3c2cnn3-c2ccccc2)c1	-100.9
Cc1ccc2nc(/C(C#N)=C/c3cn[nH]c3-c3ccc(F)cc3)[nH]c2c1	-174.6
Cc1ccc(C)c(NC(=O)CSc2nccn2Cc2ccco2)c1	-78
CSc1cccc(NC(=O)/C=C/c2cccc(Cl)c2)c1	-218
FC(F)(F)c1ccccc1/C=N/N1CCN(Cc2ccccc2)CC1	-72
Cc1cc(NC(=O)c2cccc(Cl)c2)n[nH]1	-71
Oc1ccccc1-c1cc(-c2ccccc2)no1	-132.9
NS(=O)(=O)c1ccc(NC(=O)/C=C/c2cccc(Cl)c2)cc1	-81
COc1ccc(NC(=O)c2oc3ccccc3c2C)c(OC)c1	-215.6
COc1cccc(Nc2nc(CC(C)=O)ns2)c1	-86.3
O=C(Nc1ccc2nccnc2c1)c1cnccn1	-79
COc1ccc(C(=O)Nc2cc3c(cc2Cl)OCCCO3)cc1	-148
O=c1c2oc3nc4c(cc3c2ncn1CCCc1ccccc1)CCCC4	-105.1
CC(C)CNc1nc(N)c([N+](=O)[O-])c(NCc2ccccc2)n1	i
CC/C(=N\Nc1ccccc1[N+](=O)[O-])c1ccc(O)cc1	-90.0
COc1ccc(S(=O)(=O)Nc2ccccc2OC)cc1NC(=O)c1cc2ccccc2oc1=O	-158.9
Cc1ccnc(NC(=O)C2CCN(S(=O)(=O)c3ccc(C)c(C)c3)CC2)c1	-81
COc1ccc(-n2ncc3c(NCc4cccs4)ncnc32)cc1	-170.7
SMILES	aSyn UTR act
Cc1ccc(C(=O)Nc2ccc3nc(C)sc3c2)s1	-206
O=C(/C=C/c1ccccc1Cl)Nc1cccc(S(=O)(=O)NC2=NCCCCC2)c1	-81.6
Cc1ccc(NCCC(=O)c2ccc(Cl)cc2)cc1	-119.0
Cc1cc(C)c2c(N)c(C(=O)NNC(=O)c3ccccc3)sc2n1	-107.8
CC1CC1C(=O)Nc1nc(-c2ccccc2)cs1 (stereo not given)	-122
O=C(COc1ccc(Br)cc1Cl)c1ccc[nH]1	-69.4
Cc1nn(C)c(=O)n1-c1ccc(OCc2ccccc2)cc1	-104
Nc1nc(NCc2cccs2)nn1-c1ccccc1	-66.7
O=C(NNc1nc(-c2ccc(Cl)cc2)cs1)c1ccco1	-73
O=C(NNC(=O)c1cnccn1)c1ccc(Cl)c(Cl)c1	i
Cc1ccc(SCCC(=O)N2CCC(C)CC2)cc1	-92
COCCn1c(C)cc(C(=O)COC(=O)c2ccccc2Br)c1C	i
CN1/C(=C\C(=O)c2cccnc2)Sc2ccccc21	-94
CCCc1nc2c(sc3nc4c(cc32)COC(C)(C)C4)c(=O)n1Cc1ccco1	-64.7
